Assay results from PubChem BioAssay AID624330 (Southern Research Specialized Biocontainment Screening …, 2012).
Among all 340,000 compounds or so, about 2,100 (0.62%) were called active. Not all results are given here. Results with a measured potency or affinity are listed apart. Unmarked numbers belong to inactive results.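 Rule for the calls: active = first-screen hits whose inhibition reached a set limit at any dose in the follow-up dose series; inconclusive = inhibition above the set first-screen limit but never retested; inactive = the rest.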

Biological target: Rac GTPase-activating protein 1 (Homo sapiens) (UniProt Q9H0H5)
Sequence (Q9H0H5 whole entry, looked up): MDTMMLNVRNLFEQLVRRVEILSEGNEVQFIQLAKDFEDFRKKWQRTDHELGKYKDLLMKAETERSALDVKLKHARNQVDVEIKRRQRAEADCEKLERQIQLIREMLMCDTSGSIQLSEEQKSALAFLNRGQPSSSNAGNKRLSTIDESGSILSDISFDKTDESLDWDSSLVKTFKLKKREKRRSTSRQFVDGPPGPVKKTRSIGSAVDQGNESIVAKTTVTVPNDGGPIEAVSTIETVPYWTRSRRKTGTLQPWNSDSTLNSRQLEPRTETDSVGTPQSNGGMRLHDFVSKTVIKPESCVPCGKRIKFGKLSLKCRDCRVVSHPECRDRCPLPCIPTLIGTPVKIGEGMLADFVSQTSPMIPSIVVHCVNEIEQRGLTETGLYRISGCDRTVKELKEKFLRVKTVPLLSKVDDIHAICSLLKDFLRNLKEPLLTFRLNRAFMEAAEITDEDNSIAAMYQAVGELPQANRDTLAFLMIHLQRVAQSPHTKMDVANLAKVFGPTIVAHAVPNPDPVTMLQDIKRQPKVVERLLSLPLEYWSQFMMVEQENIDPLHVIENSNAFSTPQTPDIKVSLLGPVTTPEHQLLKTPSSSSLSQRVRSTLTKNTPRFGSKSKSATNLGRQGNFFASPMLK
Assay: MgcRacGAP GTPase-activating activity inhibitors, confirmation, biochemical, ADP Hunter fluorescence, primary and confirmatory (AID 624330);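 note: fluorescence reports GDP produced by GAP-driven GTP hydrolysis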
Conditions: MgcRacGAP-stimulated Rac1 GTP hydrolysis, at 30 µM, active compounds read high, GST-tagged Rac1 F28L mutant substrate

Structure (SMILES) | inhibition [%]
CCSc1ccc2nnc(-c3cccc(F)c3)n2n1 | 6.86
COC(CN(C)C(=O)C1CCC(CNS(=O)(=O)c2ccccc2)CC1)OC (stereo unspecified) | 6.07
COc1ccc(CNC(=O)COC(=O)CN2C(=O)C3CCCCC3C2=O)cc1 (stereo unspecified) | 12.8
CC(C)c1nccn1CCC(=O)O | 7.06
C[C@H]1CN([C@@H](C)CO)S(=O)(=O)c2ccc(Br)cc2O[C@H]1CN(C)C(=O)Cc1ccccn1 | -10
O=C1C[C@@H](c2ccccc2)Oc2cc(O)cc(O)c21 | 7.07
O=C1CC(c2ccccc2)Oc2cc(O)cc(O)c21 (stereo unspecified) | 7.51
COc1ccccc1NC(=O)COc1cccc2c1CCNC2=O | 5.13
O=S(=O)(NCC(c1ccc2c(c1)OCO2)N1CCOCC1)c1ccc(Br)cc1 (stereo unspecified) | 5.07
CC1=C(C#N)C(=O)NC(=O)/C1=C/c1ccc(-c2ccc(S(N)(=O)=O)cc2)o1 | 25.6
CCCOC(=O)c1cc(-c2ccc(/C=C3/C(=O)N(C)C(=O)C(C#N)=C3C)o2)ccc1Cl | 13.4
COC(=O)c1ccccc1NC(=O)C/C(C)=N/NC(=O)Cc1ccc(Cl)cc1 | 4.76
CC(=O)N1CCc2cc(S(=O)(=O)CCC(=O)N(C)c3cc(C)ccc3C)ccc21 | 2.95
COc1ccc(Cn2c(-c3ccc(OC)c(O)c3)nc3ccccc32)cc1O | 11.2
COc1ccc(NC(=S)NCc2cccnc2)cc1 | 2.3
Cc1ccc(NCc2cccnc2)cc1 | 9.95
COc1ccc(CNc2ccc(Br)cc2)cc1 | 9.45
COc1ccc(CNc2ccc(C(=O)O)cc2)cc1 | 5.05
O=C(O)c1ccc(C(=O)O)c(C(=O)c2ccc(NC(=O)c3ccccc3)cc2)c1 | 8.04
O=C(O)C1(P(=O)(c2ccc(Cl)cc2)c2ccc(Cl)cc2)CCCC1 | 10.3
Cn1cc2ccc(N)cc2n1 | 6.58
Cc1ccc2cc(N)ccc2n1 | 10.9

Structure (SMILES) | inhibition [%]
CC(C)(C)C(=O)N1CCC2CC1c1cc(Cl)ccc12 (stereo unspecified) | 9.89
CCN(CC)S(=O)(=O)c1ccc(N/N=C/c2cc(OC)ccc2O)nc1 | 5.07
CCOc1cccc(/C=N/Nc2ccc(S(=O)(=O)N(CC)CC)cn2)c1O | 2.17
CCN(CC)S(=O)(=O)c1ccc(N/N=C/c2cccnc2)nc1 | 2.22
CCN(CC)S(=O)(=O)c1ccc(N/N=C/c2cc(OC)c(OC)cc2OC)nc1 | 4.42
CN(CC(=O)Nc1cccc(F)c1)C(=O)Cc1ccsc1 | 8.14
Cc1cc(C)c2nc(NC(=O)C3CSC4(C)CCC(=O)N34)sc2c1 (stereo unspecified) | 5.06
CC1=C(C(=O)OC(C)C)C(c2ccc(Br)s2)NC(=O)N1 (stereo unspecified) | 1.12
O=C(NCC(c1cccnc1)N1CCOCC1)C1CCCCC1 (stereo unspecified) | 0.64
COC(=O)c1ccc(OC)c(CN2CCCN(Cc3ccc(F)cc3)S2(=O)=O)c1 | 6.78
Cc1cccc(C)c1-n1cccc1/C=C1\SC(=S)N(c2cccc(C(=O)O)c2)C1=O | -1.38
O=C(O)CN1C(=O)/C(=C/c2ccc(SCc3ccccc3)o2)SC1=S | 41
O=C(NCC(c1ccco1)N1CCCC1)c1cccc(NS(=O)(=O)c2ccccc2)c1 (stereo unspecified) | 7.02
CC(=O)C1=C(O)C(=O)N(Cc2ccccc2)C1c1ccc(N(C)C)cc1 (stereo unspecified) | 5.08
COc1ccc(C2=NN(Cc3ccccc3)C3C(=O)NC(=O)C23)cc1 (stereo unspecified) | 1.11
O=C(N/C(=C/c1ccccc1)C(=O)N1CCCCC1)c1ccccc1 | 7.71
O=C(N/C(=C/c1ccccc1)C(=O)N1CCCCCC1)c1ccccc1 | 4.23
Cc1cc(C)c2[nH]c(=O)c(CN(CC3CCCO3)S(=O)(=O)c3ccc4c(c3)OCCO4)cc2c1 (stereo unspecified) | -7.75
O=C1C2C3C=CC(C3)C2C(=O)N1Nc1c(Cl)cc(Cl)cc1Cl (stereo unspecified) | -1.67
CCN(C(=O)CSc1nnc(-c2ccccc2Cl)n1C1CCCC1)C1CCS(=O)(=O)C1 (stereo unspecified) | 10.2
C=CCn1c(SCC(=O)NC2(C#N)CCCCC2)nnc1-c1ccncc1 | -2.35
CC1CCCC(C)N1S(=O)(=O)c1ccc(NC(=O)CNCC2CCCO2)cc1 (stereo unspecified) | 13.2

Structure (SMILES) | inhibition [%]
COc1ccc(S(=O)(=O)N2CCN(CC(=O)Nc3cccc(OC)c3)CC2)cc1 | -0.54
CN1CCN(CCC(=O)Nc2ccc3c(c2)OCO3)CC1 | 9.52
COc1ccc(N2CCN(CC(=O)Nc3ccc(C)cc3)CC2)cc1 | 6.34
CCN1CCN(CCC(=O)Nc2ccc3c(c2)OCO3)CC1 | -5.95
O=C(CNCC1CCCO1)Nc1ccccc1N1CCCCCC1 (stereo unspecified) | 15.5
COc1ccc(NC(=O)c2ccc(NC(=O)CN3CCN(c4ccccc4)CC3)cc2)cc1 | -2.48
O=C(CN1CCOCC1)Nc1cccc(S(=O)(=O)N2CCCCCC2)c1 | 4.7
CC1(C)CC(=O)C=C(NCCN2CCN(C(=S)Nc3ccccc3)CC2)C1 | 7.52
Cc1ccc(NS(=O)(=O)c2ccc3c(c2)NC(=O)C(C)C(=O)N3)c(Br)c1 (stereo unspecified) | -1.09
Cc1onc(-c2ccccc2)c1C(=O)c1c[nH]c(C(=O)NCc2ccccn2)c1 | 3.33
c1ccc(NN(Cc2ccccn2)c2ccccc2)cc1 | -6.65
O=C(CCC(=O)c1cccs1)Nc1ncccc1O | 11.4
CCOC(CCNC(=O)c1cn(CC(C)C)c(=O)c2c1c1ccccc1n2C)OCC | 17.2
CC(=O)Nc1cccc(Oc2cc(C#N)c(C#N)cc2N2CCCCCC2)c1 | 5.07
O=C(CN1CCN(c2ccccc2)CC1)Nc1ccc2c(c1)OCCO2 | 0.3
O=C(CSCc1ccc(Cl)cc1)Nc1ccc2c(c1)OCCO2 | 5.15
CC1CCCCN1CC(=O)Nc1ccc2c(c1)OCO2 (stereo unspecified) | 31
O=C(CN1CCN(c2ccc(F)cc2)CC1)Nc1ccc2c(c1)OCCO2 | 9.33
O=C(CNCc1ccccc1Cl)Nc1ccc2c(c1)OCCO2 | 29.9
O=C(CNC1CCCCC1)Nc1ccc(Cl)cc1 | 1.58
O=C(CNC1CCCC1)Nc1ccc(S(=O)(=O)N2CCCCC2)cc1 | 3.94
CC1CCCCN1CC(=O)Nc1ccc(Oc2ccccc2)cc1 (stereo unspecified) | 9.36
